Experimental data reported in PubChem BioAssay (EPA / NIEHS).
“And” between values parts separate entries of the source, which are not always exact repeats. Identical values can stand only once. The source made the active and inactive calls. The calls were made as follows: active = hit-call score of the fitted dose curve at least 0.9, where 1 is the maximum; inactive = score below 0.9.

Test: BSK_4H_Eotaxin3: BioMAP Diversity Plus: 4H Assay for Eotaxin 3 Biomarker Activity (AID 2283000)
Conditions: primary human endothelial cells (HUVEC); actives raise or lower the signal
Procedure: BSK_4H is a cell-based, multiplexed-readout assay that uses umbilical vein endothelium, a human vascular primary cell, with measurements taken at 24 hours after chemical dosing in a 96-well plate.BSK_4H_Eotaxin3 is an assay component measured in the BSK_4H assay. It measures Eotaxin-3 antibody related to regulation of gene expression using ELISA technology.Data from the assay component BSK_4H_Eotaxin3 was analyzed into 1 assay endpoint. This assay endpoint, BSK_4H_Eotaxin3, was analyzed with bidirectional fitting relative to DMSO as the negative control and baseline of activity. Using a type of binding reporter, gain or loss-of-signal activity can be used to understand changes in the signaling as they relate to the gene CCL26. Furthermore, this assay endpoint can be referred to as a primary readout, because this assay has produced multiple assay endpoints where this one serves a signaling function. To generalize the intended target to other relatable targets, this assay endpoint is annotated to the cytokine intended target family, where the subfamily is chemotactic factor.
The levels of cell surface (or secreted, indicated by the prefix "s") biomarker endpoints were measured by ELISA. Overt cytotoxicity to cells in confluent adherent cultures (all systems other than the BT system) was assessed by measuring total protein levels using sulforhodamine B (SRB) staining in parallel cultures at the time of biomarker measurements, indicated as SRB endpoints. For proliferation assays for adherent cell types, individual cell types are cultured at sub-confluence and relative cell numbers quantified by SRB staining at time points optimized for each system (48 h: 3C and CASM3C systems; 72 h: BT and HDF3CGF systems; 96 h: SAg system). SRB was performed by staining cells with 0.1% SRB after fixation with 10% TCA and reading wells at 560 nm.Viability and proliferation of PBMC (T cells) was quantified by Alamar Blue reduction for the SAg and BT systems. For PBMC viability (referred to as PBMC Cytotoxicity within the assay endpoint names), cells were plated (75,000/well in a 96-well plate) and then chemical samples added for 1 h before addition of activators, SEB and TSST-1 (20 ng/mL final concentration each). Cells were incubated for 90 h. Then, Alamar Blue (20 uL/well) (Invitrogen, Cat DAL1100) was added for 6 h, and the plates were read with a fluorescence microplate reader at 546/580 nm (excitation/emission). For PBMC proliferation, cells were plated and activated as above but incubated for only 16 h prior to addition of Alamar Blue. Plates were read after 6 h.

**Q.** With CC(=O)S[C@@H]1CC2=CC(=O)CC[C@]2(C)[C@H]2CC[C@@]3(C)[C@@H](CC[C@@]34CCC(=O)O4)[C@H]12 as the molecule, how does the AC50 read?
**A.** 36.5 µM (active)

**Q.** For CCCCCOC(=O)COc1cc(N2C(=O)C3=C(CCCC3)C2=O)c(F)cc1Cl, which outcome is on record?
**A.** inactive

**Q.** With CCSC(=O)N(CC(C)C)CC(C)C as the molecule, how does the outcome read?
**A.** inactive

**Q.** Which AC50 does the source give for O=C(Nc1ccc([N+](=O)[O-])cc1Cl)c1cc(Cl)ccc1O here?
**A.** 0.148 µM (active)

**Q.** With CCCN(CCC)C(=O)SCC as the molecule, how does the outcome read?
**A.** inactive

**Q.** With CCOC(=O)[C@H](C)Oc1ccc(Oc2nc3ccc(Cl)cc3o2)cc1 as the molecule, how does the outcome read?
**A.** inactive

**Q.** For C#C[C@]1(O)CC[C@H]2[C@@H]3CCC4=CC(=O)CC[C@@H]4[C@H]3CC[C@@]21CC, which outcome is on record?
**A.** inactive

**Q.** With CCOC(=O)NCCOc1ccc(Oc2ccccc2)cc1 as the molecule, how does the outcome read?
**A.** inactive

**Q.** With CCN(Cc1c(F)cccc1Cl)c1c([N+](=O)[O-])cc(C(F)(F)F)cc1[N+](=O)[O-] as the molecule, how does the outcome read?
**A.** inactive

**Q.** Which outcome does the source give for CC(C)(C)[C@@H](O)[C@@H](Cc1ccc(Cl)cc1)n1cncn1 here?
**A.** inactive

**Q.** For O=C(O)c1ccccc1, which outcome is on record?
**A.** inactive

**Q.** With COC(=O)CSc1cc(N=c2sc(=O)n3n2CCCC3)c(F)cc1Cl as the molecule, how does the outcome read?
**A.** inactive

**Q.** With COc1nc(C)nc(NC(=O)NS(=O)(=O)c2ccccc2OCCCl)n1 as the molecule, how does the outcome read?
**A.** inactive

**Q.** For COC(=O)c1ccc(CNS(C)(=O)=O)cc1S(=O)(=O)NC(=O)Nc1nc(OC)cc(OC)n1, which outcome is on record?
**A.** inactive

**Q.** For CSC(=O)c1cccc2nnsc12, which outcome is on record?
**A.** inactive

**Q.** Which outcome does the source give for COc1c(Cl)ccc(Cl)c1C(=O)O here?
**A.** inactive

**Q.** For N[C@@H](Cc1cc(I)c(Oc2ccc(O)c(I)c2)c(I)c1)C(=O)O, which AC50 is on record?
**A.** 16 µM (active)

**Q.** With C#CCOC(=O)[C@@H](C)Oc1ccc(Oc2ncc(Cl)cc2F)cc1 as the molecule, how does the outcome read?
**A.** inactive

**Q.** With C=CCOC(Cn1ccnc1)c1ccc(Cl)cc1Cl (stereo not given) as the molecule, how does the outcome read?
**A.** inactive

**Q.** Which outcome does the source give for c1ccc(Nc2ccccc2)cc1 here?
**A.** inactive

**Q.** Which outcome does the source give for CCCCOCCOCCOCc1cc2c(cc1CCC)OCO2 here?
**A.** inactive

**Q.** With CCCCOC(=O)[C@@H](C)Oc1ccc(Oc2ccc(C(F)(F)F)cn2)cc1 as the molecule, how does the outcome read?
**A.** inactive

**Q.** Which AC50 does the source give for CCCN(CCC)c1c([N+](=O)[O-])cc(C(F)(F)F)c(N)c1[N+](=O)[O-] here?
**A.** 30.3 µM (active)

**Q.** For c1ccc2[nH]c(-c3cscn3)nc2c1, which outcome is on record?
**A.** inactive

**Q.** With CC1(C)C(C=C(Cl)Cl)C1C(=O)OCc1cccc(Oc2ccccc2)c1 (stereo not given) as the molecule, how does the outcome read?
**A.** inactive

**Q.** For CC(C)(c1ccc(O)cc1)c1ccc(O)cc1, which outcome is on record?
**A.** inactive

**Q.** For CCCCOC(=O)C(C)Oc1ccc(Oc2ccc(C(F)(F)F)cn2)cc1 (stereo not given), which outcome is on record?
**A.** inactive

**Q.** Which outcome does the source give for CCOC(=O)C(C)Oc1ccc(Oc2cnc3cc(Cl)ccc3n2)cc1 (stereo not given) here?
**A.** inactive

**Q.** With Cc1nn(C)c(Oc2ccccc2)c1C=NOCc1ccc(C(=O)OC(C)(C)C)cc1 as the molecule, how does the outcome read?
**A.** inactive

**Q.** For Oc1ccc(C(c2ccc(O)cc2)C(Cl)(Cl)Cl)cc1, which AC50 is on record?
**A.** 31.4 µM (active)

**Q.** With CCCOC(=O)c1ccc(C(=O)OCCC)nc1 as the molecule, how does the outcome read?
**A.** inactive

**Q.** For CCCOC(=O)NCCCN(C)C, which outcome is on record?
**A.** inactive

**Q.** Which outcome does the source give for COC(=O)c1c(Cl)nn(C)c1S(=O)(=O)NC(=O)Nc1nc(OC)cc(OC)n1 here?
**A.** inactive

**Q.** Which AC50 does the source give for S=C([S-])NCCNC(=S)[S-].[Mn+2] here?
**A.** 26.8 µM (active)

**Q.** Which AC50 does the source give for N#CSCSc1nc2ccccc2s1 here?
**A.** 2.64 µM (active) and 9.47 µM (active)

**Q.** With S=C(S)NCCNC(=S)S.[Mn+2].[S-]C([S-])=NCCN=C([S-])[S-].[Zn+2] as the molecule, how does the outcome read?
**A.** inactive

**Q.** For C[C@]12CC[C@@H]3c4ccc(O)cc4C[C@@H](CCCCCCCCCS(=O)CCCC(F)(F)C(F)(F)F)[C@H]3[C@@H]1CC[C@@H]2O (stereo not given in full), which outcome is on record?
**A.** inactive

**Q.** With COC(=O)c1ccc(I)cc1S(=O)(=O)NC(=O)Nc1nc(C)nc(OC)n1 as the molecule, how does the outcome read?
**A.** inactive

**Q.** For CCOC(=O)C(C)Oc1ccc(Oc2nc3ccc(Cl)cc3o2)cc1 (stereo not given), which outcome is on record?
**A.** inactive

**Q.** Which outcome does the source give for CCC(C)OC(=O)N1CCCCC1CCO (stereo not given) here?
**A.** inactive
